From PubChem BioAssay
In the library only some 3.1% were active in any assay of this set; here they are far more common.
D3 ag: D3 dopamine receptor (human) agonism | D3R DiscoveRx beta-arrestin cells, luminescence, 90 min | max activation, % | actives 0.58% (n = 410,000); in the data active = max activation above about 30%
Target sequence (P35462 whole entry, looked up): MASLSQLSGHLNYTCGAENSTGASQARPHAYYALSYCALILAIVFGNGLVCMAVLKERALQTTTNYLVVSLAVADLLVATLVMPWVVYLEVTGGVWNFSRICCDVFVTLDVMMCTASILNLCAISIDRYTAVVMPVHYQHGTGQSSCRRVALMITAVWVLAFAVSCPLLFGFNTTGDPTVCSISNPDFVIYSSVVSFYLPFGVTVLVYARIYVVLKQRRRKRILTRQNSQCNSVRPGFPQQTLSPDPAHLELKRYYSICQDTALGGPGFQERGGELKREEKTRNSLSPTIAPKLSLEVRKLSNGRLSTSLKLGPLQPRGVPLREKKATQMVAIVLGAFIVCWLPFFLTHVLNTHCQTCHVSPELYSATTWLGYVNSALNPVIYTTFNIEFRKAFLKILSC
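Agonist mode: compounds and dopamine controls were applied to plated cells for 90 min at 37 degrees C after an overnight attachment at 1500 cells/well. Luminescent read-out followed 30 - 60 minutes at room temperature with DiscoveRx detection reagent.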
DRD3 antagonist: blocks the human D3 dopamine receptor | P35462 | D3R cells, DiscoveRx beta-arrestin luminescence, antagonist mode; hits give low values | max response, negative = inhibition, % | actives 2.5% (n = 360,000) | AID 652054; in the data active = max response below about -50%; inconclusive = no clear call, values can overlap the other calls
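Cells plated overnight at 1500 cells/well, then exposed to library compounds with dopamine controls for 90 minutes at 37 degrees C. DiscoveRx reagent added for 30–60 minutes at room temperature; luminescence read, quantitative HTS format.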
uPA surface inh: inhibitors of cell surface uPA generation | cell surface uPA generation assay, qHTS | Potency, µM (top dose mostly 38.3 µM), hits mostly inhibitors | actives 0.31% (n = 330,000); active = well fitted inhibition curve with a large enough effect; inconclusive = small, poorly fitted or top-dose-only effect; inactive = no such curve, though single readings can be large or run the other way; tested in mouse RAW 264.7 cells; note: nearly all actives have a fitted effect of over 55% in size
RGS4 inh: inhibitors of human regulator of G protein signaling 4. Transcreener GDP fluorescence polarization, RGS4-accelerated GTP hydrolysis. Potency, µM (top dose mostly 114 µM), actives largely listed as inhibitors. actives 0.039% (n = 390,000); active = well fitted inhibition curve with a large enough effect; inconclusive = small, poorly fitted or top-dose-only effect; inactive = no such curve, though single readings can be large or run the other way; note: nearly all actives have a fitted effect of over 75% in size
Target sequence (P49798 whole entry, looked up): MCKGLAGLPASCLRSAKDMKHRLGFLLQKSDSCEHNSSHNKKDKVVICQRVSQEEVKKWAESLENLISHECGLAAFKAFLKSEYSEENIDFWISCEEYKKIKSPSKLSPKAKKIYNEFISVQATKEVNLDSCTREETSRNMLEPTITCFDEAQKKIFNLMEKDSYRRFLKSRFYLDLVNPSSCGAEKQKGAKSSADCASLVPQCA
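MLSMR compounds (23 nl, pin-transferred) preincubated 10 min at room temperature with a 500nM (2x) first reagent, then RGS4 at 900nM (2x) plus Transcreener GDP mix added; fluorescence polarization (620/688 nm) read before and after 90 min at 30 °C.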
A number is an active result; - = inactive; ? = inconclusive; . = no result given; + = active, no number; ! = a repeat was not active; [ ] = dose if it differs, or a comment.

SMILES	D3 ag	DRD3 antagonist	uPA surface inh	RGS4 inh
Cc1ccc(C(=O)Nc2nnc(S(=O)(=O)N3CCc4ccccc43)s2)cc1	-	.	.	-
O=C(NCCc1ccccn1)c1ccc(OC2CCN(CCc3ccccc3)CC2)cc1	-	-62	-	-
CN(C(=O)CSc1nnc(COc2ccccc2)o1)c1ccccc1	-	.	.	-
COc1ccc(OCc2nnc(SC(C)C(=O)Nc3ccc(N4CCOCC4)cc3)n2C)cc1 (configuration not stated)	-	-77	-	-
O=C(c1[nH]c(C(F)(F)F)nc1-c1ccccc1)N1CCN(c2cccc(C(F)(F)F)n2)CC1	-	-55	.	.
Cc1ccc(C)c(-n2c(N)c(C#N)c3nc4ccccc4nc32)c1	-	.	.	-
CN(C)CCOc1ccccc1-c1ccccc1	-	?	-	-
O=C(O)c1ccccc1C(=O)N1CCN(c2cccc(Cl)c2)CC1	-	-55	-	-
O=C(Nc1nc2nc(-c3ccccc3)cc(-c3ccccc3)n2n1)c1ccco1	-	-	-	-
CCc1c(C)sc2c1CCN(Cc1cccc(OC)c1)C2c1ccccc1 (configuration not stated)	-	.	.	-
Cc1ccc(C2C(C(=O)c3cc4ccccc4o3)=C(O)C(=O)N2CCN2CCOCC2)o1 (configuration not stated)	-	-56	-	-
COc1ccc(S(=O)(=O)NC2CCCCC2)cc1C(=O)N1CCCCC1	-	-65.9	-	-
COc1ccc(CCC(=O)O)c(O)c1	-	-	-	-
Cc1cccc(NC(=O)CSc2nc(-c3ccccc3)c(C#N)c(=O)[nH]2)c1C	-	-63	-	-
COc1cc(C(C)=O)ccc1OCC(O)CN1CCN(c2ccc(C)cc2C)CC1 (configuration not stated)	-	-67	-	-
Oc1cc(NCc2ccc(F)cc2)cc2cccnc12	.	.	?	-
COc1cc2c(cc1NC(=O)CSc1nc3ccccc3[nH]1)oc1ccccc12	-	-75	-	-
Cc1ccc(N2CC(NC(=O)c3ccccc3Br)CC2=O)cc1 (configuration not stated)	-	.	.	-
CCn1c(=O)n(-c2cccc(Cl)c2)c(=O)c2sc3ccccc3c21	-	.	.	-
Cc1ccccc1C(=O)N1[C@@H](C(C)C)COc2cc(Br)ccc2S1(=O)=O	35	-	-	-
COc1ccc(-n2ccnc(NCCc3ccccc3)c2=O)cc1OC	-	.	.	-
CCOc1ccc(NC(=O)CN2CCN(C(=O)c3ccco3)CC2)cc1S(=O)(=O)N1CCCC1	40	-	-	-
Cc1cccc(NC(=S)NCc2cccn2C)c1	-	-	.	-
CCc1ccc(C(=O)c2cn(CC(=O)NCc3ccc(C)cc3)c3nc(C)ccc3c2=O)cc1	-	.	.	-
O=C1NC[C@H](CCCCN2C[C@H](Cc3ccc(O)cc3)N(CC3CCCCC3)C(=O)C2=O)N(CCC2CCCCC2)C1=O	-	-	.	.
SMILES	D3 ag	DRD3 antagonist	uPA surface inh	RGS4 inh
CCN(CC(=O)Nc1ccc(NC(C)=O)cc1)CC(=O)Nc1ccc(Cl)c(Cl)c1	-	-60	-	-
CCN(CC)CCNC(=O)CCCCn1c(=S)[nH]c2c([nH]c3ccc(OC)cc32)c1=O	-	-55.9	.	-
Cc1ccccc1OCC(=O)Nc1ccc(-c2nc3ccccc3o2)cc1	-	.	.	-
CCN(CCCNC(=O)CN1N=C(c2ccc(OC)cc2)CCC1=O)c1cccc(C)c1	-	.	.	-
Oc1ccccc1-c1nc(/C=C/c2ccccc2Cl)no1	88	.	.	-
Cc1ccc(C)c2nc3sc(C(=O)N4CCCc5ccccc54)c(N)c3cc12	-	-54	.	-
O=C(O)CCCC(=O)NNC(=O)c1cccc(Br)c1	-	-	-	-
CCOC(=O)CN(C(=O)CSc1nnc(CNc2ccc(F)cc2)o1)c1ccccc1	-	-79.8	-	-
NC(=O)c1ccc2c(=O)n3c(-c4cc(Cl)c(N)c(Cl)c4)csc3nc2c1	-	-	5µM	?
CC(=O)N1CCN(C(=O)c2[nH]c(C(F)(F)F)nc2-c2ccccc2)CC1	-	-	.	.
CC1CCc2cc(F)cc3c2N1C(=O)C(C(=O)Nc1cnccn1)C3=O (configuration not stated)	.	.	.	-
CCN(CC(=O)Nc1ccccc1OC)C(=O)CCc1ccccc1	-	-	-	-
O=C(Cn1c(SCC(=O)N2CCc3ccccc3C2)nc2ccccc21)NC1CCCC1	-	-	-	-
COc1ccc(CNC(=O)Cn2nnc(-c3ccc(C(F)(F)F)cc3)n2)cc1	-	.	.	-
O=C(CN1CCCCC1)Nc1cccc([N+](=O)[O-])c1	-	-62.1	-	-
COc1ccc(Br)cc1C=NNS(=O)(=O)c1ccc(C)cc1	-	?	.	.
CC(C)(C)C1CCc2c(sc(NC(=O)c3ccccc3F)c2C(=O)NCc2ccco2)C1 (configuration not stated)	-	.	.	-
O=C(Oc1c(CN2CCOCC2)cc(Cl)c2cccnc12)c1ccccc1Cl	-	-65	-	-
Cc1oc(-c2ccc(C(=O)Nc3ccccc3F)cc2)nc1COc1ccccc1	-	.	.	-
COc1ccccc1N1CCN(CC(=O)NC(=O)NCc2ccccc2)CC1	-	-	.	.
COc1ccc(NC(=O)C(=O)NCCN2CCN(C(=O)c3ccc(C)cc3)CC2)cc1	-	-70	-	-
CCN(Cc1ccccc1)c1ncnc2c1cnn2-c1ccc(F)cc1	-	.	.	-
O=C(NCc1ccccc1Cl)C(=O)NCC(c1ccco1)S(=O)(=O)c1cccs1 (configuration not stated)	-	.	.	-
CCOc1ccc2[nH]c(=O)c(CN(Cc3ccco3)C(=O)c3ccc(Br)cc3)cc2c1	-	-	-	-
COc1ccc2cc(C(c3nnnn3C(C)(C)C)N3CCSCC3)c(=O)[nH]c2c1 (configuration not stated)	-	-57.1	-	-
SMILES	D3 ag	DRD3 antagonist	uPA surface inh	RGS4 inh
CC(C)n1c(CN(C)Cc2ccccc2)nc2c1c(=O)n(C)c(=O)n2C	50	-	-	-
Cc1nnc(NC(=O)C(=O)c2cc(C)n(-c3ccc(C)c(C)c3)c2C)s1	-	.	.	-
Cc1ccc(NS(=O)(=O)c2c(C)[nH]c(C)c2C(=O)N2CCCCC2)cc1C	-	?	-	-[11.4 µM]
COc1ccccc1CNC(=O)CCC1N=C2c3ccccc3N=C(SCc3ccc(Cl)cc3)N2C1=O (configuration not stated)	-	.	.	-
c1ccc([C@H]2CN3C(=N2)Sc2ccccc23)cc1	-	-52	?	-
O=C(CCl)N=c1sccn1Cc1cccc2ccccc12	-	-	0.22µM	-
Cc1ccc(-c2csc3ncnc(Sc4nnc(CN5CCCCCC5=O)o4)c23)cc1	-	-69	-	-
O=C1c2ccccc2NC(c2ccc3c(c2)OCO3)N1O (configuration not stated)	-	-57	-	-
Cc1ccc(CN2CC(N3CCN(C)CC3)CS2(=O)=O)cc1 (configuration not stated)	-	-68	.	.
Oc1cccc(C=NNc2ccccn2)c1	-	-	-	-
